Source: PubChem BioAssay
PKM2 act: activators of human pyruvate kinase M2; purified PKM2, Kinase-Glo ATP luminescence, activation; response scale: 0% is enzyme alone, no compound; Potency, µM (titrated, usually from 57.5 µM), most hits filed as activators; 0.34% of 260,000 active; AID 1631; further: nearly all actives have a fitted effect of over 55% in size
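Purified hPK-M2 (>95% pure) converted ADP (0.1 mM final) to ATP with 0.5 mM PEP in 50 mM imidazole pH7.2, KCl, MgCl2, Tween 20, BSA; 1 h at room temperature. ATP detected by Kinase-Glo luminescence.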
GALK inhibitor: galactokinase (human) inhibition; P51570; Purified GALK, Kinase-Glo residual ATP luminescence; Potency, µM (doses to about 57.5 µM), usual class: inhibitors; 0.007% of 270,000 active; AID 1868
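Quantitative HTS: GALK 5 nM, ATP 35 uM, galactose 100 uM, 1 h room temperature, then luciferase-based ATP detection.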
PI4K2A block: PI4K2A (human) kinase inhibition | Q9BTU6 | purified PI4K2A, ADP-Glo luminescence, 1 h; hits give low values | activity change, negative = inhibition, % at 76.9 µM | 0.13% of 420,000 active; in the data active means activity change below about -50%; inconclusive means mostly about -30% to -49%
Target sequence (Q9BTU6 whole entry, looked up): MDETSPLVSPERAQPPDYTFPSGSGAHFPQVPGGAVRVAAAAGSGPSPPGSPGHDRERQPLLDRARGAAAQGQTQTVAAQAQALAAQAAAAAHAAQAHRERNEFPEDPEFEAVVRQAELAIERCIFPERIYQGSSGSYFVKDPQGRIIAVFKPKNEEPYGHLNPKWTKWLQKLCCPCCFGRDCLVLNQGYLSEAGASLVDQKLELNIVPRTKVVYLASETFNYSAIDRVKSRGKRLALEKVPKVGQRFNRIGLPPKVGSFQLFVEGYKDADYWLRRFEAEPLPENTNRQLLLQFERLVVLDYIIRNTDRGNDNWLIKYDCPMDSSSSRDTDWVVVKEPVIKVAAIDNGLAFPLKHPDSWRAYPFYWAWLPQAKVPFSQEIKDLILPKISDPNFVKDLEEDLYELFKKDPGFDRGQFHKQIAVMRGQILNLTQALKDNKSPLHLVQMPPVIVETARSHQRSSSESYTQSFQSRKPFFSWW
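In this quantitative HTS, ADP production by PI4K2A was quantified luminescently after 1 h at ambient temperature; 100 microM adenosine served as plate-quality control.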
TrxR1 inh: blocks rat thioredoxin reductase 1 | recombinant rTrxR1, NADPH fluorescence consumption, selenite substrate | Potency, µM (doses to about 114 µM), hits mostly inhibitors | 1% of 390,000 active | O89049; further: nearly all actives have a fitted effect of over 65% in size
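Rat TrxR1 (90 nM in the dispensed reagent) was pre-reduced with 400 uM NADPH for 5 min at room temperature, then incubated with compound for 15 min. After 400 uM selenite was added, NADPH fluorescence (Ex 340/Em 450 nm) was followed for 8 min.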
TrxR1 substrate: substrates of rat thioredoxin reductase 1; purified TrxR1 substrate turnover, NADPH consumption readout; 0.01% of 390,000 active; Potency, µM (titrated, usually from 114 µM); AID 588456; O89049; further: nearly all actives have a fitted effect of over 50% in size
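Rat TrxR1, dispensed at 90 nM, was prereduced with 400 uM NADPH (final) for 5 min at ~22 deg C, then incubated with compound 15 min before 400 uM selenite. A first-read NADPH fluorescence drop versus no-compound background flagged substrates.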
Each line names hits and unclear results; the compound was inactive in the other large screens. Rows were chosen to be rich in hits. Some 1.2% of all compounds tested hit in one or more screens of this group. Unless noted, the call rests on the fitted dose curve; in most records, active means well fitted curve in the direction sought with a large enough effect; inconclusive means small, poorly fitted or top-dose-only effect, or another doubt; inactive means no such curve, though single readings can be large; an effect the other way counts as inactive or inconclusive.

NCC(=O)c1cccc([N+](=O)[O-])c1	none (no result: PKM2 act, GALK inhibitor, PI4K2A block)
COc1ccccc1CNC(=O)CCC1N=C2c3ccccc3N=C(SCc3cccc(Cl)c3)N2C1=O (centres undefined)	none (no result: PKM2 act, GALK inhibitor)
CN1CCC(N(Cc2ccccc2)c2ccccc2)CC1	none (no result: PKM2 act, GALK inhibitor, TrxR1 inh, TrxR1 substrate)
COc1ccccc1C(=O)Nc1ccc2nc(SCC(=O)N(C)c3ccccc3)sc2c1	none (no result: PKM2 act, GALK inhibitor)
Cn1ncnc2c(=O)n(C)c(=O)nc1-2	GALK inhibitor 1.3µM, PI4K2A block -52, TrxR1 inh inconclusive, TrxR1 substrate 40µM
CN1CC(C(=O)c2ccc(Cl)cc2)C(c2ccc(Cl)cc2Cl)C1 (centres undefined)	none (no result: PKM2 act)
O=[N+]([O-])c1ccc(N2CC2)c([N+](=O)[O-])c1	none (no result: PKM2 act, GALK inhibitor)
Cc1cc(/C=C2/C(=O)NC(=O)N(Cc3ccco3)C2=O)c(C)n1-c1ccccc1O	none
CN(C)c1ccc(C=C2C(=O)NC(=S)NC2=O)cc1[N+](=O)[O-]	TrxR1 inh 4µM
CC#C[C@]1(O)CC[C@H]2[C@@H]3C[C@H](C)C4=CC(=O)CC[C@]4(C)[C@H]3CC[C@@]21C	none (no result: PKM2 act, GALK inhibitor, TrxR1 inh, TrxR1 substrate)
C[C@]12CC[C@H]3[C@@H](CCC4=CC(=O)CC[C@@]43C)[C@@H]1CC[C@@H]2C(=O)O	none (no result: PKM2 act, GALK inhibitor, TrxR1 inh, TrxR1 substrate)
O=C1NC(=S)N(c2ccccc2F)C(=O)/C1=C\c1cccs1	PKM2 act inconclusive, TrxR1 inh 8.9µM
CC(=NCc1ccc2c(c1)OCO2)c1c(O)n(Cc2ccccc2)c(=O)[nH]c1=O	PKM2 act 25µM
Cc1cc2c(C(C)C)c(O)c(O)c(C=O)c2c(O)c1-c1c(C)cc2c(C(C)C)c(O)c(O)c(C=O)c2c1O	PKM2 act inconclusive, GALK inhibitor inconclusive, TrxR1 inh 40µM, TrxR1 substrate inconclusive
N#CC(C#N)=NNc1ccc(OC(F)(F)F)cc1	none (no result: GALK inhibitor, PI4K2A block, TrxR1 inh, TrxR1 substrate)
O=C(N[C@@H]1N=C(c2ccccc2F)c2cccc3c2N(CC3)C1=O)c1cc2ccccc2[nH]1	none (no result: PKM2 act, GALK inhibitor, TrxR1 inh, TrxR1 substrate)
O=[N+]([O-])c1ccc(Sc2nc3ccccc3o2)c([N+](=O)[O-])c1	TrxR1 inh 0.63µM
COc1cccc(C(=O)CCN[C@@H](C)[C@H](O)c2ccccc2)c1	none (no result: PKM2 act, GALK inhibitor, TrxR1 inh, TrxR1 substrate)
O=C1NC(=S)NC(=O)C1=Cc1ccc(OCc2ccccc2)cc1	TrxR1 inh 7.9µM (no result: PKM2 act, GALK inhibitor)
Cn1cccc1/C=C1/C(=O)NC(=S)N(Cc2ccc(F)cc2)C1=O	TrxR1 inh 45µM
CCOC(=O)C1=C(C)c2ccccc2OC1(C(=O)OCC)c1ccccc1 (centres undefined)	TrxR1 inh 45µM (no result: PKM2 act, GALK inhibitor)
Cc1ccc(-c2nc3c(=O)n(C)c(=O)nc-3n(C)n2)cc1	TrxR1 inh 11µM, TrxR1 substrate 13µM (no result: PKM2 act, GALK inhibitor, PI4K2A block)
COc1ccc(C=C2C(=O)NC(=S)NC2=O)cc1	TrxR1 inh 2.8µM (no result: PKM2 act, GALK inhibitor)
C[C@H]1CC[C@@H]2[C@@H](C)[C@H]3C(C[C@H]4C5CC[C@H]6C[C@@H](O)CC[C@]6(C)C5CC[C@]34C)N2C1 (some centres undefined)	none (no result: PKM2 act, GALK inhibitor, PI4K2A block)
COc1ccc(OCCOc2cccc(C=C3C(=O)NC(=O)NC3=O)c2)cc1	none (no result: PI4K2A block, TrxR1 inh, TrxR1 substrate)
CN(C)c1ccc(C=C2C(=O)NC(=O)NC2=O)cc1[N+](=O)[O-]	TrxR1 inh inconclusive
Cn1cccc1/C=C1/C(=O)NC(=O)N(Cc2ccc(F)cc2)C1=O	TrxR1 inh inconclusive
COc1ccc(NC2CC(=O)N(C(C)C)C2=O)cc1 (centres undefined)	TrxR1 inh 3.5µM
O=C1/C(=C/c2ccccc2)C[C@@]2(O)[C@H]3Cc4ccc(O)c5c4[C@@]2(CCN3CC2CC2)C1O5 (some centres undefined)	TrxR1 inh 35µM (no result: PKM2 act, GALK inhibitor)
Cc1ccc(NC(=O)CN2C(=O)CN=C(c3ccccc3)c3ccccc32)cc1Cl	none (no result: PKM2 act, GALK inhibitor)
CN(C)CCc1c[nH]c2ccccc12	none (no result: PKM2 act, GALK inhibitor, TrxR1 inh, TrxR1 substrate)
Oc1ccc2c3c1O[C@H]1[C@@H](O)C=C[C@H]4[C@@H](C2)NCC[C@@]341	none (no result: PKM2 act, GALK inhibitor, TrxR1 inh, TrxR1 substrate)
O=C(CCN1CCN(c2ccccc2)CC1)c1ccc(Br)cc1	TrxR1 inh 4µM (no result: PKM2 act)
O=C1NC(=O)N(c2cccc(Br)c2)C(=O)/C1=C/c1ccsc1	TrxR1 inh 45µM
CN1CCC(O)(c2ccc(Cl)cc2)C(C(=O)c2ccc(Cl)cc2)C1 (centres undefined)	TrxR1 inh 0.11µM
C=CCN1C(=O)/C(=C/c2cc(C)n(-c3ccccn3)c2C)C(=O)NC1=S	TrxR1 inh 50µM
